Changes are numbered by the printed parent chain.
How the values were obtained:
Experiment in all cases: PBM; 200 nM protein, PBS
Details in all cases: dsDNA, one strand shown
HOXB9 [1] = molecular target: HOXB9 (Homo sapiens, UniProt P17482 171-250, T197M)
HOXC9 [2] = molecular target: HOXC9 (Homo sapiens, UniProt P31274 178-260, K195R)
VENTX [3] = molecular target: T1, VENTX (Homo sapiens, UniProt O95231 78-163)
T1 sequence: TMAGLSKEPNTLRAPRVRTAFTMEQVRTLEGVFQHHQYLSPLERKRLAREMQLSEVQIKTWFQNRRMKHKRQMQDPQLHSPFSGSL

PAX4 [4] = molecular target: T2, PAX4 (Homo sapiens, UniProt O43316 9-242, R200K)
T2 sequence: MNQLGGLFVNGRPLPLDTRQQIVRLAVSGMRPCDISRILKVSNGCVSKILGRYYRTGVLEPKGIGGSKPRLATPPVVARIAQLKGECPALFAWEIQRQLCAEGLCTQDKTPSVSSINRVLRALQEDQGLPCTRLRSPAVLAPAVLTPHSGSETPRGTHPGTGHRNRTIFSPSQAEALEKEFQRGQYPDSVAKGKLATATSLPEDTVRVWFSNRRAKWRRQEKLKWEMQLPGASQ

VENTX [5] = molecular target: T3, VENTX (Homo sapiens, UniProt O95231 78-163, Y115F)
T3 sequence: T1 sequence with Y38F

PAX4 [6] = molecular target: T4, PAX4 (Homo sapiens, UniProt O43316 9-242)
T4 sequence: T2 sequence with K192R

HOXB9 [7] = molecular target: HOXB9 (Homo sapiens, UniProt P17482 171-250)
Chain of HOXB9 (Homo sapiens, UniProt P17482 171-250) (P17482 171-250): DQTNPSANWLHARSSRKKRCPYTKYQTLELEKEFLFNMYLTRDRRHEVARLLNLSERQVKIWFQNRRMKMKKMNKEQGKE

PAX4 [8] = molecular target: T5, PAX4 (Homo sapiens, UniProt O43316 9-242, R200Q)
T5 sequence: T2 sequence with K192Q

HOXC9 [9] = molecular target: HOXC9 (Homo sapiens, UniProt P31274 178-260, R193K)
Chain of HOXC9 (Homo sapiens, UniProt P31274 178-260, R193K) (P31274 178-260 R193K): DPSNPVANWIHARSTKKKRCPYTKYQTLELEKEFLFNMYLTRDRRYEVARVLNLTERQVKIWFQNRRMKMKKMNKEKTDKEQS

HOXA2 [10] = molecular target: HOXA2 (Homo sapiens, UniProt O43364 129-215, R185K)
Chain of HOXA2 (Homo sapiens, UniProt O43364 129-215, R185K) (O43364 129-215 R185K): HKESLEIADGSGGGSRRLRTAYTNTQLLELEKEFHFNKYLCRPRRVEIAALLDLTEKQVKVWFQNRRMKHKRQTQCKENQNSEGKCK

PAX4 [11] = molecular target: T6, PAX4 (Homo sapiens, UniProt O43316 9-242, F177V)
T6 sequence: T2 sequence with F169V, K192R

HOXC10 = HOXC10 (Homo sapiens, UniProt Q9NYD6 254-340, K271E)
Chain of HOXC10 (Q9NYD6 254-340 K271E): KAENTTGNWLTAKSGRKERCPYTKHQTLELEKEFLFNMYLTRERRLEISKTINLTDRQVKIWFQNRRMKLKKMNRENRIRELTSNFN

PAX4 [12] = molecular target: T7, PAX4 (Homo sapiens, UniProt O43316 9-242, F177Y)
T7 sequence: T2 sequence with F169Y, K192R

VAX1 = VAX1 (Homo sapiens, UniProt Q5SQQ9 86-172)
Chain of VAX1 (Q5SQQ9 86-172): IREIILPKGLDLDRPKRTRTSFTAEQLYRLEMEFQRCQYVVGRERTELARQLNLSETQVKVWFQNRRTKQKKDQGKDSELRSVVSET

HOXB9 [13] = molecular target: HOXB9 (Homo sapiens, UniProt P17482 171-250, R186Q)
Chain of HOXB9 (Homo sapiens, UniProt P17482 171-250, R186Q) (P17482 171-250 R186Q): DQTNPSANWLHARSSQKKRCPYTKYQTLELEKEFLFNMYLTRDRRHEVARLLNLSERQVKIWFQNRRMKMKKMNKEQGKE

HOXC9 [14] = molecular target: HOXC9 (Homo sapiens, UniProt P31274 178-260, R222W)
Chain of HOXC9 (Homo sapiens, UniProt P31274 178-260, R222W) (P31274 178-260 R222W): as the sequence (P31274 178-260 R193K) above, with K16R, R45W counted along it

PAX4 [15] = molecular target: T8, PAX4 (Homo sapiens, UniProt O43316 9-242, R227W)
T8 sequence: T2 sequence with K192R, R219W

HOXA2 [16] = molecular target: HOXA2 (Homo sapiens, UniProt O43364 129-215, Y150S)
Chain of HOXA2 (Homo sapiens, UniProt O43364 129-215, Y150S) (O43364 129-215 Y150S): as the sequence (O43364 129-215 R185K) above, with Y22S, K57R counted along it

HOXA2 [17] = molecular target: HOXA2 (Homo sapiens, UniProt O43364 129-215)
Chain of HOXA2 (Homo sapiens, UniProt O43364 129-215) (O43364 129-215): as the sequence (O43364 129-215 R185K) above, with K57R counted along it

NKX2-5 = NKX2-5 (Homo sapiens, UniProt P52952 125-210, R139K)
Chain of NKX2-5 (P52952 125-210 R139K): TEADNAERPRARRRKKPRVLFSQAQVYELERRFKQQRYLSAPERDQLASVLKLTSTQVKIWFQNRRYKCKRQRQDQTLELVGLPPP

Chain of HOXC9 (Homo sapiens, UniProt P31274 178-260, K195R) (P31274 178-260 K195R): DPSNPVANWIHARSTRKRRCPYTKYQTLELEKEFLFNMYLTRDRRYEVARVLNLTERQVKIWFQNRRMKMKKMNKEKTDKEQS
Chain of HOXB9 (Homo sapiens, UniProt P17482 171-250, T197M) (P17482 171-250 T197M): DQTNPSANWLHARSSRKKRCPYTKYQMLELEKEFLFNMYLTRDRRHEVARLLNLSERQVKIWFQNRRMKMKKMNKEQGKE

Sequence | binding signal (HOXB9 [1]) | binding signal (HOXC9 [2]) | binding signal (VENTX [3]) | binding signal (PAX4 [4]) | binding signal (VENTX [5]) | binding signal (PAX4 [6]) | binding signal (HOXB9 [7]) | binding signal (PAX4 [8]) | binding signal (HOXC9 [9]) | binding signal (HOXA2 [10]) | binding signal (PAX4 [11]) | binding signal (HOXC10) | binding signal (PAX4 [12]) | binding signal (VAX1) | binding signal (HOXB9 [13]) | binding signal (HOXC9 [14]) | binding signal (PAX4 [15]) | binding signal (HOXA2 [16]) | binding signal (HOXA2 [17]) | binding signal (NKX2-5)
GTAATTAA | 10.6 upbm affinity estimate (log intensity, higher = more binding, comparable within an allelic series) | 13.3 upbm affinity estimate (log intensity, higher = more binding, comparable within an allelic series) | 13 upbm affinity estimate (log intensity, higher = more binding, comparable within an allelic series) | 12 upbm affinity estimate (log intensity, higher = more binding, comparable within an allelic series) | 12.4 upbm affinity estimate (log intensity, higher = more binding, comparable within an allelic series) | 12.6 upbm affinity estimate (log intensity, higher = more binding, comparable within an allelic series) | 12.6 upbm affinity estimate (log intensity, higher = more binding, comparable within an allelic series) | 12.5 upbm affinity estimate (log intensity, higher = more binding, comparable within an allelic series) | 13.2 upbm affinity estimate (log intensity, higher = more binding, comparable within an allelic series) | 13.9 upbm affinity estimate (log intensity, higher = more binding, comparable within an allelic series) | 10.8 upbm affinity estimate (log intensity, higher = more binding, comparable within an allelic series) | 12.9 upbm affinity estimate (log intensity, higher = more binding, comparable within an allelic series) | 11.3 upbm affinity estimate (log intensity, higher = more binding, comparable within an allelic series) | 13.8 upbm affinity estimate (log intensity, higher = more binding, comparable within an allelic series) | 12.4 upbm affinity estimate (log intensity, higher = more binding, comparable within an allelic series) | 11.3 upbm affinity estimate (log intensity, higher = more binding, comparable within an allelic series) | 11.2 upbm affinity estimate (log intensity, higher = more binding, comparable within an allelic series) | 11.1 upbm affinity estimate (log intensity, higher = more binding, comparable within an allelic series) | 13.2 upbm affinity estimate (log intensity, higher = more binding, comparable within an allelic series) | –
ATCCTTAG | – | – | – | – | – | – | – | – | – | – | – | – | – | – | – | – | – | – | – | 10.5 upbm affinity estimate (log intensity, higher = more binding, comparable within an allelic series)
TAATTAAA | 10.3 upbm affinity estimate (log intensity, higher = more binding, comparable within an allelic series) | 13.1 upbm affinity estimate (log intensity, higher = more binding, comparable within an allelic series) | 12.5 upbm affinity estimate (log intensity, higher = more binding, comparable within an allelic series) | 12 upbm affinity estimate (log intensity, higher = more binding, comparable within an allelic series) | 11.9 upbm affinity estimate (log intensity, higher = more binding, comparable within an allelic series) | 12.5 upbm affinity estimate (log intensity, higher = more binding, comparable within an allelic series) | 12.4 upbm affinity estimate (log intensity, higher = more binding, comparable within an allelic series) | 12.4 upbm affinity estimate (log intensity, higher = more binding, comparable within an allelic series) | 13 upbm affinity estimate (log intensity, higher = more binding, comparable within an allelic series) | 13.5 upbm affinity estimate (log intensity, higher = more binding, comparable within an allelic series) | 11 upbm affinity estimate (log intensity, higher = more binding, comparable within an allelic series) | 12.7 upbm affinity estimate (log intensity, higher = more binding, comparable within an allelic series) | 11.3 upbm affinity estimate (log intensity, higher = more binding, comparable within an allelic series) | 13.3 upbm affinity estimate (log intensity, higher = more binding, comparable within an allelic series) | 12.1 upbm affinity estimate (log intensity, higher = more binding, comparable within an allelic series) | 11.5 upbm affinity estimate (log intensity, higher = more binding, comparable within an allelic series) | 11.2 upbm affinity estimate (log intensity, higher = more binding, comparable within an allelic series) | 10.9 upbm affinity estimate (log intensity, higher = more binding, comparable within an allelic series) | 12.9 upbm affinity estimate (log intensity, higher = more binding, comparable within an allelic series) | –
AATTAATT | 10.3 upbm affinity estimate (log intensity, higher = more binding, comparable within an allelic series) | 12.9 upbm affinity estimate (log intensity, higher = more binding, comparable within an allelic series) | 12.5 upbm affinity estimate (log intensity, higher = more binding, comparable within an allelic series) | 12.1 upbm affinity estimate (log intensity, higher = more binding, comparable within an allelic series) | 11.8 upbm affinity estimate (log intensity, higher = more binding, comparable within an allelic series) | 12.7 upbm affinity estimate (log intensity, higher = more binding, comparable within an allelic series) | 12.2 upbm affinity estimate (log intensity, higher = more binding, comparable within an allelic series) | 12.8 upbm affinity estimate (log intensity, higher = more binding, comparable within an allelic series) | 12.8 upbm affinity estimate (log intensity, higher = more binding, comparable within an allelic series) | 13.5 upbm affinity estimate (log intensity, higher = more binding, comparable within an allelic series) | 10.9 upbm affinity estimate (log intensity, higher = more binding, comparable within an allelic series) | 12.2 upbm affinity estimate (log intensity, higher = more binding, comparable within an allelic series) | 11.6 upbm affinity estimate (log intensity, higher = more binding, comparable within an allelic series) | 13.3 upbm affinity estimate (log intensity, higher = more binding, comparable within an allelic series) | 11.9 upbm affinity estimate (log intensity, higher = more binding, comparable within an allelic series) | 11.2 upbm affinity estimate (log intensity, higher = more binding, comparable within an allelic series) | 11.3 upbm affinity estimate (log intensity, higher = more binding, comparable within an allelic series) | 11 upbm affinity estimate (log intensity, higher = more binding, comparable within an allelic series) | 12.8 upbm affinity estimate (log intensity, higher = more binding, comparable within an allelic series) | –
CATAATTA | 10.3 upbm affinity estimate (log intensity, higher = more binding, comparable within an allelic series) | 12.8 upbm affinity estimate (log intensity, higher = more binding, comparable within an allelic series) | 12.6 upbm affinity estimate (log intensity, higher = more binding, comparable within an allelic series) | 11.9 upbm affinity estimate (log intensity, higher = more binding, comparable within an allelic series) | 11.9 upbm affinity estimate (log intensity, higher = more binding, comparable within an allelic series) | 12.5 upbm affinity estimate (log intensity, higher = more binding, comparable within an allelic series) | 11.9 upbm affinity estimate (log intensity, higher = more binding, comparable within an allelic series) | 12.1 upbm affinity estimate (log intensity, higher = more binding, comparable within an allelic series) | 12.8 upbm affinity estimate (log intensity, higher = more binding, comparable within an allelic series) | 13.8 upbm affinity estimate (log intensity, higher = more binding, comparable within an allelic series) | 11 upbm affinity estimate (log intensity, higher = more binding, comparable within an allelic series) | 12.2 upbm affinity estimate (log intensity, higher = more binding, comparable within an allelic series) | 11.3 upbm affinity estimate (log intensity, higher = more binding, comparable within an allelic series) | 13.6 upbm affinity estimate (log intensity, higher = more binding, comparable within an allelic series) | 11.7 upbm affinity estimate (log intensity, higher = more binding, comparable within an allelic series) | 11.1 upbm affinity estimate (log intensity, higher = more binding, comparable within an allelic series) | 11.3 upbm affinity estimate (log intensity, higher = more binding, comparable within an allelic series) | 11.1 upbm affinity estimate (log intensity, higher = more binding, comparable within an allelic series) | 13 upbm affinity estimate (log intensity, higher = more binding, comparable within an allelic series) | –
ACCAGGGC | – | – | – | – | – | – | – | – | – | – | – | – | – | – | – | – | – | – | – | 8.76 upbm affinity estimate (log intensity, higher = more binding, comparable within an allelic series)
TAATTACA | 10.3 upbm affinity estimate (log intensity, higher = more binding, comparable within an allelic series) | 12.9 upbm affinity estimate (log intensity, higher = more binding, comparable within an allelic series) | 12.7 upbm affinity estimate (log intensity, higher = more binding, comparable within an allelic series) | 11.9 upbm affinity estimate (log intensity, higher = more binding, comparable within an allelic series) | 12.2 upbm affinity estimate (log intensity, higher = more binding, comparable within an allelic series) | 12.4 upbm affinity estimate (log intensity, higher = more binding, comparable within an allelic series) | 12.1 upbm affinity estimate (log intensity, higher = more binding, comparable within an allelic series) | 12.3 upbm affinity estimate (log intensity, higher = more binding, comparable within an allelic series) | 12.9 upbm affinity estimate (log intensity, higher = more binding, comparable within an allelic series) | 14 upbm affinity estimate (log intensity, higher = more binding, comparable within an allelic series) | 10.8 upbm affinity estimate (log intensity, higher = more binding, comparable within an allelic series) | 12.3 upbm affinity estimate (log intensity, higher = more binding, comparable within an allelic series) | 11.2 upbm affinity estimate (log intensity, higher = more binding, comparable within an allelic series) | 13.6 upbm affinity estimate (log intensity, higher = more binding, comparable within an allelic series) | 11.8 upbm affinity estimate (log intensity, higher = more binding, comparable within an allelic series) | 11 upbm affinity estimate (log intensity, higher = more binding, comparable within an allelic series) | 11.2 upbm affinity estimate (log intensity, higher = more binding, comparable within an allelic series) | 11 upbm affinity estimate (log intensity, higher = more binding, comparable within an allelic series) | 13.3 upbm affinity estimate (log intensity, higher = more binding, comparable within an allelic series) | –
CTTAATTA | 10.2 upbm affinity estimate (log intensity, higher = more binding, comparable within an allelic series) | 12.7 upbm affinity estimate (log intensity, higher = more binding, comparable within an allelic series) | 12.9 upbm affinity estimate (log intensity, higher = more binding, comparable within an allelic series) | 12.1 upbm affinity estimate (log intensity, higher = more binding, comparable within an allelic series) | 12.3 upbm affinity estimate (log intensity, higher = more binding, comparable within an allelic series) | 12.7 upbm affinity estimate (log intensity, higher = more binding, comparable within an allelic series) | 11.8 upbm affinity estimate (log intensity, higher = more binding, comparable within an allelic series) | 12.6 upbm affinity estimate (log intensity, higher = more binding, comparable within an allelic series) | 12.6 upbm affinity estimate (log intensity, higher = more binding, comparable within an allelic series) | 13.8 upbm affinity estimate (log intensity, higher = more binding, comparable within an allelic series) | 11 upbm affinity estimate (log intensity, higher = more binding, comparable within an allelic series) | 12.2 upbm affinity estimate (log intensity, higher = more binding, comparable within an allelic series) | 11.5 upbm affinity estimate (log intensity, higher = more binding, comparable within an allelic series) | 13.8 upbm affinity estimate (log intensity, higher = more binding, comparable within an allelic series) | 11.5 upbm affinity estimate (log intensity, higher = more binding, comparable within an allelic series) | 11.1 upbm affinity estimate (log intensity, higher = more binding, comparable within an allelic series) | 11.3 upbm affinity estimate (log intensity, higher = more binding, comparable within an allelic series) | 11 upbm affinity estimate (log intensity, higher = more binding, comparable within an allelic series) | 13.1 upbm affinity estimate (log intensity, higher = more binding, comparable within an allelic series) | –
